# Shown are actives, neighbours in structure and some others; about 2.8% of the full set was active somewhere.
# POLB inh = inhibitors of human DNA polymerase beta. P06746. Pol beta primer extension/strand displacement, fluorescence kinetic. Potency, µM (titrated, usually from 114 µM), without a hit: at the highest dose activity change, negative = inhibition, most hits filed as inhibitors. 340,000 tested, 1.3% active. AID 485314; also: potency is read from the fitted curve at half-maximal effect; % is scaled to controls: 0 for no effect and ±100 for the full control effect
#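 Preincubation: enzyme (10 nM) with compound, 15 min, RT. Reaction: substrate added to 50 nM final. Reads: 0 and 10 min. Analysis: normalized, Hill fit.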
# Pol eta inh-1 = blocks human DNA polymerase eta activity. AID 588591. Q9Y253. Potency, µM (series often up to 114 µM), for inactives: top-dose activity change, negative = inhibition, usual class: inhibitors. recombinant Pol eta, fluorescent DNA replication assay. 390,000 tested, 1.2% active; also: potency is read from the fitted curve at half-maximal effect; % is scaled to controls: 0 for no effect and ±100 for the full control effect
#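 Pol eta (10 nM) was preincubated with compounds for 15 min at room temperature, after which fluorescent replication substrate (50 nM final) was added to start the reaction. Fluorescence was read kinetically at 0 and 10 min.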
# POLI inh = DNA polymerase iota (human) inhibition; Pol iota fluorescent replication assay, 10 min; Potency, µM (titrated, usually from 115 µM), for the others: at the top dose activity, negative = inhibition, most hits filed as inhibitors; 390,000 tested, 1% active; also: potency is read from the fitted curve at half-maximal effect
# Target sequence (Q9UNA4 whole entry, looked up): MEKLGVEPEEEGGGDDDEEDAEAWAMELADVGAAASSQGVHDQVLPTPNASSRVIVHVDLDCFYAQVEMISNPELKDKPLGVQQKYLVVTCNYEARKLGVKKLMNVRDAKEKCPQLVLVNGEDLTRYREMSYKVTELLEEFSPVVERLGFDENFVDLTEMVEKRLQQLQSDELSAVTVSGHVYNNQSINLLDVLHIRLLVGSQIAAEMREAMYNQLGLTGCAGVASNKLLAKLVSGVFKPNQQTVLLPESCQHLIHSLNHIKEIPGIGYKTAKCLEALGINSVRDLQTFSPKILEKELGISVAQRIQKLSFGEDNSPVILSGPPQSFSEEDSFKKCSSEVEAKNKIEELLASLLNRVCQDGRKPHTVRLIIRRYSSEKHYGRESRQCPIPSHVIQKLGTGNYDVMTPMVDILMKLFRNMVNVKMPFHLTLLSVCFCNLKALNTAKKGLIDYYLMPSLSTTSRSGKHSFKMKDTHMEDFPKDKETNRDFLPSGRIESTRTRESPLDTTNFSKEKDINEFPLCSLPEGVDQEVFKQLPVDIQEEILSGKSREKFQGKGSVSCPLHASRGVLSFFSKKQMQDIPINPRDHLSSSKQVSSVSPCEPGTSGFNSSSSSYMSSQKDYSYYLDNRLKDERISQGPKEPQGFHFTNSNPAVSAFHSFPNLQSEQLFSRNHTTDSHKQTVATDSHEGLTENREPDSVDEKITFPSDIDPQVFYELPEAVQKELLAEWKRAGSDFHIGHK
#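 Fluorescent replication assay read twice, at 0 min and 10 min after adding 50 nM (final) substrate. Enzyme (10 nM) and compounds were first incubated 15 min at room temperature; enzyme-free buffer wells were negative controls.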
# Pol kappa inh-1 = blocks human DNA polymerase kappa activity. Q9UBT6. purified Pol kappa, fluorescent DNA synthesis assay, 10 min. Potency, µM (top dose mostly 107 µM), for the others: top-dose activity, negative = inhibition, usual class: inhibitors. 400,000 tested, 0.53% active. AID 588579; also: potency is read from the fitted curve at half-maximal effect; % is scaled to controls: 0 for no effect and ±100 for the full control effect
#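 50 nM final substrate added after 15 min RT preincubation of 10 nM Pol kappa with compound; fluorescence read at 0 and 10 min.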
# PI5P4Ka inh = blocks human PI5P4K alpha kinase activity. max response, %. AID 652105. P48426. PI5P4Kalpha enzyme, ADP-Glo luminescence, 60 min; active compounds read low. 330,000 tested, 1.2% active; active = max response of -50% or lower; inconclusive = between -30% and -50%; inactive = -30% or higher; also: value at the top dose of about 77 µM; % is scaled to controls: 0 for no effect and ±100 for the full control effect
#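 ADP-Glo luminescence end-point after a 60 min room-temperature kinase reaction. PI5P4Kalpha and substrate in HEPES pH 7.4 buffer with EGTA, 0.1% CHAPS and 5% DMSO; ATP at 5 microM final.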
# WRN helicase inh-1 = blocks human WRN helicase | Q14191 | Potency, µM (top dose mostly 114 µM), for inactives: at the top dose activity change, negative = inhibition, hits mostly inhibitors | 360,000 tested, 0.46% active | AID 651768 | WRN helicase unwinding, fluorescent forked duplex, kinetic; also: potency is read from the fitted curve at half-maximal effect; % is scaled to controls: 0 for no effect and ±100 for the full control effect; nearly all actives have a fitted effect of over 55% in size
#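 Kinetic fluorescence helicase assay: unwinding of a quenched forked DNA duplex (100 nM final) with 2 mM ATP final raises red fluorescence (525/598 nm). Compounds sat 15 min at room temperature with 20 nM WRN beforehand.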
# BAZ2B inh = confirmation of human BAZ2B bromodomain inhibitors | shares compounds with Pol kappa inh-1 | 25 tested, 100% active | AlphaScreen BAZ2B / biotin-H3K14Ac peptide displacement | Potency, µM, hits mostly inhibitors | AID 588809; calls by dose curve
# BAZ2B bead ctr = interferes with AlphaScreen signal in BAZ2B counterscreen; AID 588859; shares compounds with Pol kappa inh-1; 25 tested, under 10 active; AlphaScreen biotin-His6 peptide bead counterscreen, signal decrease; Potency, µM (highest dose often 57.1 µM), without a hit: top-dose activity change, negative = inhibition, actives largely listed as inhibitors;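 active = clear concentration-dependent signal drop in the bead assay lacking the target, so a primary-screen artifact; inconclusive = weak, partial or single-dose response; inactive = no response, so a real primary hit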
# PGK validate = TbPGK inhibition, hit validation. shares compounds with Pol kappa inh-1. TbPGK coupled GAPDH assay, Kinase-Glo luminescence. Potency, µM (top dose mostly 57.5 µM), without a hit: top-dose activity change, negative = inhibition, hits mostly inhibitors. 500 tested, 79% active. AID 686980; also: potency is read from the fitted curve at half-maximal effect; % is scaled to controls: 0 for no effect and ±100 for the full control effect; nearly all actives have a fitted effect of over 65% in size
# POLI cherry-pick = Inhibitors of human DNA polymerase iota, confirmation; Pol iota primer extension, TAMRA/BHQ fluorescence; 1,500 tested, 77% active; Potency, µM, usual class: inhibitors; shares compounds with Pol kappa inh-1; also: potency is read from the fitted curve at half-maximal effect
# GALK confirm = galactokinase (human) inhibition, confirmation | shares compounds with Pol eta inh-1 | purified GALK, Kinase-Glo ATP depletion luminescence | Potency, µM (doses to about 115 µM), without a hit: at the top dose activity, negative = inhibition, usual class: inhibitors | 150 tested, 70% active
# GALK redox cs = generates H2O2 by redox cycling, flagging GALK artifacts | shares compounds with Pol eta inh-1 | Phenol red-HRP H2O2 redox cycling, absorbance 600 nm | Potency, µM (series often up to 115 µM), without a hit: at the top dose activity change, negative = H2O2 signal, actives largely listed as inhibitors | 150 tested, 40% active
# HEK293 tox = counter-screen for GALK inhibitors: HEK293 cell cytotoxicity. shares compounds with Pol eta inh-1. HEK-293 viability, ATP luminescence (CellTiter-Glo), 24/48 h. Potency, µM (top dose mostly 46.1 µM), for the others: at the highest dose activity change, negative = cytotoxicity, most hits filed as inhibitors. 170 tested, 10% active; also: potency is read from the fitted curve at half-maximal effect; % is scaled to controls: 0 for no effect and ±100 for the full control effect
# Pol kappa inh-2 = confirmation of human DNA polymerase kappa inhibitors; shares compounds with Pol eta inh-1; purified Pol-kappa, fluorescent strand-displacement substrate; Potency, µM, hits mostly inhibitors; 920 tested, 76% active; also: potency is read from the fitted curve at half-maximal effect
# Pol eta inh-2 = Pol eta (human) inhibition, cherry-pick confirmation | 2,600 tested, 64% active | Pol eta primer extension, TAMRA/BHQ fluorescence, 10 min | Potency, µM, most hits filed as inhibitors | shares compounds with Pol eta inh-1; also: potency is read from the fitted curve at half-maximal effect
# WRN helicase inh-2 = WRN helicase inhibition, cherry-pick retest | shares compounds with WRN helicase inh-1 | WRN helicase DNA unwinding, fluorescence kinetic | Potency, µM (top dose mostly 57.1 µM), for inactives: at the highest dose activity, negative = inhibition, actives largely listed as inhibitors | 610 tested, 63% active | AID 720497; also: potency is read from the fitted curve at half-maximal effect; nearly all actives have a fitted effect of over 65% in size
# TO displacement = counter-screen for WRN helicase inhibitors: DNA binding; shares compounds with WRN helicase inh-1; thiazole orange DNA binding displacement, fluorescence; Potency, µM (top dose mostly 57.1 µM), for the others: at the highest dose activity change, negative = inhibition, most hits filed as inhibitors; 610 tested, 10% active; AID 720499;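 also: drop in dye fluorescence marks compound binding to DNA; potency is read from the fitted curve at half-maximal effect; % is scaled to controls: 0 for no effect and ±100 for the full control effect; nearly all actives have a fitted effect of over 60% in size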
# BLM counter = counter-screen for WRN helicase inhibitors: human BLM helicase inhibition. shares compounds with WRN helicase inh-1. Recombinant BLM helicase DNA unwinding, red fluorescence. Potency, µM (doses to about 57.1 µM), for the others: at the top dose activity change, negative = inhibition, most hits filed as inhibitors. 610 tested, 60% active; also: potency is read from the fitted curve at half-maximal effect; nearly all actives have a fitted effect of over 60% in size
# The depositor's hits bear a star; ? = inconclusive; . = no result shown; [ ] = dose if it differs, or a comment. Unless noted, calls follow the shape of the dose curve; as a rule, active = well fitted curve in the direction sought with a large enough effect; inconclusive = small, poorly fitted or top-dose-only effect, or another doubt; inactive = no such curve, though single readings can be large; an effect the other way counts as inactive or inconclusive.
SMILES,POLB inh,Pol eta inh-1,POLI inh,Pol kappa inh-1,PI5P4Ka inh,WRN helicase inh-1,POLI cherry-pick,Pol kappa inh-2,Pol eta inh-2,WRN helicase inh-2,TO displacement,BLM counter,others
CCON=O,.,.,.,0.4%[19.4 µM],.,.,.,.,.,.,.,.,
Nc1nc(NCc2ccc(F)cc2)c2[nH]cnc2n1,.,.,56.2%,11.9%,.,.,.,.,.,.,.,.,
COc1ccc2c(c1)c(C(=O)O)c(C)n2CC(C)C,9.4%,-5.8%,8.1%,-6.6%,.,2.0%,.,.,.,.,.,.,
CCN(CC)C(=O)c1ccc(NC(=O)c2cccc(C(F)(F)F)c2)cc1,15.2%,2.0%,27.8%,-10.8%,-2.0,-0.3%,.,.,.,.,.,.,
CN1C(=O)C(=Cc2ccc(Sc3ccccc3)o2)C(=O)N(C)C1=S,.,44.7µM*,?,?,?,?,?,16.8*,37.9*,.,.,.,
O=C1NC(=O)c2c1c1c3ccccc3n3c1c1c2c2ccccc2n1C1CCC3O1,.,.,.,13.8%[60.1 µM],.,.,.,.,.,.,.,.,
O=C1C=CC2C3C(=O)N(c4ccccc4)C(=O)C3C1N2Cc1ccccc1 (stereo not given),.,?,?,-5.2%,-5.7,?,.,.,.,.,.,.,
Cc1cc(/C=C2\C(=O)NC(=O)N(c3ccc(F)cc3)C2=O)c(C)n1-c1ccc(C(=O)O)cc1,14.9%,?,?,-17.9%,?,-12.6%[11.6 µM],.,.,.,.,.,.,
COC1C(O)C(C)OC(OC2C(Oc3cccc4c(O)c5c(=O)oc6ccc(C)c7c(=O)oc(c34)c5c67)OC(C)C(O)C2O)C1O (stereo not given),.,10µM*,?,?,9.7,?,21.2*,4.23*,42.6*,19.2µM*,?,63.3%,
COc1cc2cc(C(=O)N3CC(COS(C)(=O)=O)c4ccc(O)cc43)[nH]c2c(OC)c1OC (stereo not given),.,3.16µM*,1.78µM*,10µM*,-1.3,-34.1%,4.74*,2.99*,6.75*,.,.,.,
Nc1nnc(Sc2ncccc2[N+](=O)[O-])s1,-29.8%,2.2%,173.0%,-10.2%,-16.5,-7.0%,.,.,.,.,.,.,
O=C(NC1CC1)c1cc(-c2ccco2)nc2ccccc12,?,3.55µM*,?,20µM*,-100.7*,20µM*,.,.,.,6.07µM*,?,0.961µM*,BAZ2B inh=10*;BAZ2B bead ctr=?
O=C(C1CCN(S(=O)(=O)c2ccc(Br)s2)CC1)N1CCN(c2ccc(F)cc2)CC1,16.3%,-18.1%,22.8%,2.8%,.,.,.,.,.,.,.,.,
CCN(CCCl)c1cc(CN(C)C)cc(NC(=O)c2ccc(C(=O)Nc3cc(CN(C)C)cc(N(CC)CCCl)c3)cc2)c1,.,11.2µM*,28.2µM*,?,?,?,23.8*,0.532*,.,21.5µM*,-18.4%,?,
Cn1cccc1/C=C1\C(=O)NC(=O)N(Cc2ccco2)C1=O,14.1µM*,10µM*,7.94µM*,22.4µM*,-79.9*,39.8µM*,16.8*,.,16.9*,19.2µM*,-7.8%,8.57µM*,
Cc1nc2c(=O)n(C)c(=O)nc-2n(C)n1,?,0.794µM*,-101.9%,-13.3%,-8.1,-13.5%[11.6 µM],1.5*,.,4.26*,.,.,.,PGK validate=1.46µM*;GALK confirm=1.88µM*;GALK redox cs=0.943µM*;HEK293 tox=9.96µM*
O=C1NC(=O)N(c2ccc3c(c2)OCO3)C(=O)/C1=C/c1cccs1,1.3%,-8.6%,?,-18.1%,-27.3,-16.6%,.,.,.,.,.,.,
O=C1NC(=S)N(C2CC2)C(=O)/C1=C/c1ccc2c(c1)CCN2CCCCl,20µM*,7.94µM*,22.4µM*,39.8µM*,-73.9*,2.99µM*,15*,.,19*,12.1µM*,?,7.64µM*,
CN1C(=O)C(=Cc2ccc(Sc3ccccc3)o2)C(=O)N(C)C1=O,?,-0.3%,63.8%,-7.6%,2.7,?,.,.,.,.,.,.,
Cc1cc(/C=C2\C(=O)NC(=O)N(Cc3ccccc3)C2=O)c(C)n1-c1ccc(Cl)c(C(=O)O)c1,3.55µM*,1.78µM*,8.91µM*,17.8µM*,-94.4*,28.2µM*,23.8*,23.8*,21.3*,6.81µM*,-11.9%,1.92µM*,PGK validate=6.51µM*
